# Assay results reported in the supplement of paper PMC11417369.
# The full ranking holds about 25,000 sequences; the median of “ln(normalized median fluorescence intensity)” is about 9.7, and the highest 2% start at about 11. The sample holds the highest values, similar sequences and a random draw of the others, so the mix is not that of the screen.
# Tested on: PfAP2-HC AP2 domain (GST-tagged)
# Assay: gcPBM binding intensity (ln(normalized median fluorescence intensity)); higher = stronger DNA binding
# How it was run: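 Alexa488 anti-GST antibody, scanned at 488 nm, detected GST-tagged P. falciparum DNA-binding domains that had been expressed in E. coli and incubated for 1 h on an Agilent 4 × 180k array. The array carried primer-extended double-stranded 36-bp intergenic genomic probes and negative controls. Binding intensity is the highest Masliner-normalised natural-log median intensity across replicate spots of either orientation of each probe.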
row,Sequence,gcPBM binding intensity (ln)
1,CATTTACATGCCAACATGCACTGAACAATCTTTATA [GTGCAC_site9797],9.68
2,CACAGACACCCATACACACACATACCCATATATATA [CACACA_site5023],10.3
3,ACATATCTATCGTTTTTAATTGTATATTATTATAAC [TGCATGCA_negctrl_site144],9.76
4,AAAAAAAACAGACACACACACATAAATATATATAAA [CACACA_site148],10.4
5,GATGATACGATTATCACACATTTATACTTTCTACAT [CACACA_site5669],9.85
6,AATAAACATAAATACACACACAAAAAAAAAAACATA [CACACA_site4396],10.3
7,TACCTATACAGACACACACACACACGCCCACAAAAA [CACACA_site6375],11.1
8,TGAATAATAAAAAATACACACACATATATATATATT [CACACA_site9146],10.1
9,CATAAATACAAATATACACACATATTTATATTTATA [CACACA_site7277],9.78
10,TATACAGATAAATACACACACACATATATATATATA [CACACA_site4845],11.2
11,CATACACAGAAACACACACACATATATATATATATA [CACACA_site4519],10.2
12,ATATTGACAGGAAAAATTTTCTTTGAATCTTTAAAA [CACACA_negctrl_site1191],9.29
13,GTTTCAAAATTAAACACACACAAAAAAAAAAAAAAA [CACACA_site2680],9.72
14,TATTTTTCTTTTTAAAAATATATCACATGAACATTA [XGTACX_negctrl_site183],9.39
15,TATATTTAAGTACATAAATAAGCCCATTTACATACA [CACACA_negctrl_site1224],9.37
16,AAAAAAAAAAAAGAAACACACATATATATATATATA [CACACA_site140],9.68
17,ATTATTTAAATTTAACGTACGGAATAAGACATAGAT [XGTACX_site8622],9.79
18,AGGAAGGAAATAAATCAACACACATATATTATATAT [CACACA_site8678],9.87
19,AAAAAAAAAAAACACACACACACACCGACAAAATAT [CACACA_site8411],10.8
20,GTATCAAAAGAATACACACACACATACATATATATA [CACACA_site3796],11.3

row,Sequence,gcPBM binding intensity (ln)
1,AGCAGACACCAACACACACACATATATATATATATA [CACACA_site337],10.5
2,TTTCTTTTTCGATATACACACTGTATGTGTCTAAAA [CACACA_site6054],9.95
3,TGATAATAAGCATACACACACACACCCAAAAAAAAA [CACACA_site721],11.2
4,AAAAATCAATTAGAAGAACACACGTAAATTTTTTTT [CACACA_site2396],9.76
5,TATGGTATATACAACACACACACATATGTATAAATA [CACACA_site6562],10.5
6,GCATACATCAAGCACACACACACACGCACACGCACA [CACACA_site6311],11.3
7,ATACACAAAATTATTAAATCAATAAATATATGGTTT [CACACA_negctrl_site353],9.57
8,AAAAAACAGACATACACACACACACGGATATTTATA [CACACA_site7570],11.4
9,CATAGATACATACACGCACACACATATATATATATA [CACACA_site13],10.3
10,AAATAAGAACATAGAATGCACTTTTTTTTTTTTTCC,9.51
11,CGCACTAAAAAACACACACACACACCCATATATATA [CACACA_site4152],11
12,TAATAAATAAATGACACACACACACGCAAAAAAAAA [CACACA_site7275],10.6
13,AACATTCTATGTTGCACACAAAGAGAAAAATTTATT [CACACA_site3995],9.78
14,GGAAGGATATAACATACACACACACCCATATATATA [CACACA_site9376],10.3
15,AATATATATATATATACACACACACCGATATATATA [CACACA_site8158],11.2
16,AAGGATATAACATACACACACACACCGATATATATA [CACACA_site6136],10.6
17,AAAAGAAAATAAGAAACACACAAAAATATATAAAAA [CACACA_site3697],9.99
18,TATATTATTTATTAGACACACATTATTAATATATTT [CACACA_site1078],9.79
19,AAAATATGTATGTAAAGTACTAATATACAAATTTTT [XGTACX_site5186],9.62
20,ATAATCCTTGGACACACACACACACTAGTAAATAAA [CACACA_site4423],11.3

row,Sequence,gcPBM binding intensity (ln)
1,TTGTTATAGAAGCATTCACACACACCCATACATACA [CACACA_site8414],10.8
2,AAGAATTATAGAAACACACATACATACAGACATACA [CACACA_site1943],10.1
3,ATTACATACACGCGCACACACAAAAAAAAAAAAAAA [CACACA_site1334],9.98
4,AGTAAAAGAAAGCACACACACATGTATATAGGTATG [CACACA_site7759],10.9
5,ATTCTCCATGTTTGATGTACTCATATGACGACGGAG [XGTACX_site4923],9.52
6,ACCCATTTAACAAAATGTACATTATTATAATTACTT [XGTACX_site7105],9.72
7,AAAATTAAAACCTACACACACATTTAAAAAAAAAAA [CACACA_site3068],10.1
8,CCCCCCCACGGACACACACACATACATACCACATAT [CACACA_site5303],11.3
9,ATTATATATGTATGGTGTACTAAGAATATTTTTTTA [XGTACX_site1950],9.55
10,ACAAAAAAAAAAAAAAAAAAAAAAAAAAAATAATAA [CACACA_negctrl_site1640],9.18
11,GAAATAAATATATATGCATGTACTTTAATATTATTA [TGCATGCA_site904],9.66
12,TTTTTTTTTTATGGTACACACACGCGTATGGTTGCA [CACACA_site1876],10
13,ATCATAAATATAGCAACACACGGATTACATAAAATA [CACACA_site2796],9.85
14,TAATATATTAATATATGTACATATTTATATATCTAC [XGTACX_site7117],9.81
15,AATAACCACAGACACACACACATATAAATATAAATA [CACACA_site7631],10.9
16,TATATATATATATATACACACACACTAATAAAAAAA [CACACA_site8426],11
17,AAAAAACAAAAAAAAAAAAAAATAATACAATATAAT [CACACA_negctrl_site1630],9.56
18,TCATAGTATAAACACACACACACACCCATATATATA [CACACA_site8512],11
19,TATTTTTTGAAAAGTTCACACATCCAACTCGAGTTG [CACACA_site4412],9.62
